Columns and labels:
Format in all cases: functional
[1] = biological target: Solute carrier family 2, facilitated glucose transporter member 1 (Homo sapiens) (UniProt P11166); test: ST_JUDE_LEISH: Cytotoxicity at 2uM final concentration against transgenic Leishmania Mexicana promastigotes LmGLUT1 that are glucose transport deficient and complemented with the human glucose transporter GLUT1. Activity is measured by DNA content using SYBR green in vitro
[2] = biological target: Hexose transporter 1 (Plasmodium falciparum) (UniProt O97467); test: ST_JUDE_LEISH: Cytotoxicity at 2uM final concentration against transgenic Leishmania Mexicana promastigotes LmPfHT that are glucose transport deficient and complemented with the Plasmodium falciparum hexose transporter. Activity is measured by DNA content using SYBR green in vitro
[3] = biological target: Glucose transporter (Leishmania mexicana) (UniProt O61059); test: ST_JUDE_LEISH: Cytotoxicity at 2uM final concentration against transgenic Leishmania Mexicana promastigotes LmGT2 that are glucose transport deficient and complemented with the L. Mexicana glucose transporter 2. Activity is measured by DNA content using SYBR green in vitro

Chain of Solute carrier family 2, facilitated glucose transporter member 1 (Homo sapiens) (P11166 whole entry): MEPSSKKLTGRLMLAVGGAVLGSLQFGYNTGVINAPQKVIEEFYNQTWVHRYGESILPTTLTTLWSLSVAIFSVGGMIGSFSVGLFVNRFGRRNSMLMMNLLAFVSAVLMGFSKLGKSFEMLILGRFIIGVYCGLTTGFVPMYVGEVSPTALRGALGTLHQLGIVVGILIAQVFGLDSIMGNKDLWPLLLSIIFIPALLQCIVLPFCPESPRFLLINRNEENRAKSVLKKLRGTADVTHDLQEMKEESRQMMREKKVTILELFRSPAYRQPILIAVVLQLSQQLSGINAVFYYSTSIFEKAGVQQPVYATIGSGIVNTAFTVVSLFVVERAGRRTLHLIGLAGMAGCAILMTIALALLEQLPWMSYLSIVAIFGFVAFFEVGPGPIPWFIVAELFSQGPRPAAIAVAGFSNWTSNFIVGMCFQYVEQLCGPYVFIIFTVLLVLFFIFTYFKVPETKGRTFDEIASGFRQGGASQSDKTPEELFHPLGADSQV

Row | SMILES | inhibition [1] | inhibition [2] | inhibition [3]
1 | OC(CNc1ccnc(Nc2cccc(Cl)c2)n1)c1ccccc1C(F)(F)F (stereo not given) | 4.32% | 4.32% | -0.94%
2 | O=C(NCCCCCN1CCC(c2ccc(O)cc2)CC1)c1ccc(-c2ccccc2)cc1 | 5.44% | 3.34% | 6%
3 | COc1ccc(F)cc1-c1cccc(CNC2CCN(CC3Cn4c(=O)ccc5ccc(F)c3c54)CC2)c1 (stereo not given) | 10.1% | 14.3% | 18.8%
4 | CC1=C(C(=O)OC(C)C)C(c2ccccc2Cl)C2=C(CC(c3ccccc3)CC2=O)N1 (stereo not given) | 7.11% | 6.69% | 7.36%
5 | CCOc1cccc(C(=O)Nc2ccc(-c3nc4ccccc4[nH]3)cc2)c1 | 4.46% | 3.79% | 3.58%
6 | O=[N+]([O-])c1cccc(CNCC2CCN(Cc3ccc(O)cc3)CC2)c1 | 21.4% | 5.62% | 2.59%
7 | Cc1ccc(-c2cc(C(=O)Nc3ccc(S(=O)(=O)N(C)Cc4ccccc4)cc3)[nH]n2)c(O)c1 | 0.95% | 0.3% | 1.49%
8 | CC1N=C(N)N=C(N)N1OCc1cccc2ccccc12 (stereo not given) | 1.93% | 0.04% | 1.84%
9 | CCN1CCC(NCc2ccc(-c3ccc(Cl)cc3)cc2)CC1 | 23.6% | 11% | 7.91%
10 | O=S(=O)(NCCN1CCCC1)c1ccc(-c2ccc(CNCc3ccsc3)cc2)cc1 | 13.4% | 6.54% | 5.55%
11 | CC1(C)N=C(N)N=C(N)N1OCC1COc2ccccc2O1 (stereo not given) | 1.54% | 0.64% | 0.96%
12 | CC(=O)Nc1ccc(C(=O)Nc2cccc(-c3cccc(-c4nc5ccccc5[nH]4)c3)c2)cn1 | 2.35% | -0.22% | 1.34%
13 | CCCCNCc1ccc(-c2nc(CN(C(=O)Nc3cc([N+](=O)[O-])ccc3F)C3Cc4ccccc4C3)cs2)cc1 | 6.86% | 8.03% | 4.78%
14 | O=C(NC1CCCC1)c1ccc(N2CCC(NCc3cccc(C(F)(F)F)c3)CC2)cc1 | -0.33% | -0.97% | 0.59%
15 | Cc1ccc(NC(=O)c2ccc(CN3CCCN(Cc4cccc(O)c4)CC3)cc2)cc1F | 7.81% | 6.4% | 6.83%
16 | CCNc1cc(C(=O)NC(Cc2ccccc2)C(O)CNC2CCSCC2)cc(N2CCCC2=O)c1 (stereo not given) | 3.69% | 3.13% | 4%
17 | O=C(/C=C/c1ccccc1F)NC1CCC(CCN2CCc3ccc(-c4cccnc4)cc3CC2)CC1 (stereo not given) | 15.8% | 15.8% | 20.1%
18 | Cc1ccc(Cn2ncc(N3CC(C)NC(C)C3)c(Cl)c2=O)cc1NC(=O)Nc1ccc(-c2ccccc2)cc1 (stereo not given) | 14.6% | 13.9% | 13.6%
19 | COc1ccc(CN2CCCC(Nc3ccc(F)c(F)c3)C2)c(O)c1 (stereo not given) | 2.58% | 1.39% | 3.1%
20 | CS(=O)(=O)c1ccc(CNCc2cccc(-c3cccc(-c4nc5ccccc5[nH]4)c3)c2)cc1 | 2.3% | 0.28% | -2.15%

Row | SMILES | inhibition [1] | inhibition [2] | inhibition [3]
21 | Cc1ccc(F)c(OCC2CCN(c3ncc(C(=O)NC4CC4)cc3Cl)CC2)c1 | -1.14% | 2.1% | 1.1%
22 | Cc1ccc2cc(NC(=O)c3cccc(C(=O)Nc4ccc5nc(C)ccc5c4)n3)ccc2n1 | 15.1% | 12.2% | 11.6%
23 | COc1ccc2c(c1)CC(NCc1ccc(-c3ccc4nc[nH]c4c3)cc1)C2 (stereo not given) | 4.22% | 2.21% | 1.31%
24 | Cc1nc(-c2cccc(Nc3nccc(NCC(O)c4cccc(F)c4)n3)c2)cs1 (stereo not given) | -0.89% | -0.36% | -3.57%
25 | Cc1c(C(C)(C)C)ccc2nc(N)nc(N)c12 | 64% | 63.5% | 56.6%
26 | CS(=O)(=O)c1ccc2[nH]c(-c3cc(-c4cccc(F)c4)cnc3N)nc2c1 | 5.71% | 3.53% | 3.04%
27 | N=C1NC(=N)N(OCCCCCCON2C(=N)NC(=N)NC2C=Cc2ccccc2)C(C=Cc2ccccc2)N1 (stereo not given) | 1.73% | 2.16% | 10.7%
28 | O=C(/C=C/c1ccc(Cl)c(Cl)c1)NCCCCCN1CCC(NC(=S)Nc2cccc(Cl)c2)CC1 | 2.06% | 0.6% | -0.54%
29 | CCOC(=O)CNC(=O)N(CCN(Cc1ccccc1)C(=O)NCC(=O)OCC)Cc1ccccc1 | 0.94% | 2.07% | 1.35%
30 | COc1ccc2c(c1)nc(CNC(=N)N)n2Cc1ccc(Cl)cc1 | 1.63% | 1.08% | 1.85%
31 | O=[N+]([O-])c1cccc(NC(=S)N2CCCN(Cc3ccc(F)cc3F)CC2)c1 | 0.91% | 1% | 0.66%
32 | CCn1ccc2c(N3CCCCS3(=O)=O)cc(C(=O)N[C@@H](Cc3ccccc3)[C@H](O)CNC3CCCCC3)cc21 | 5.11% | 5.66% | 3.42%
33 | Cc1noc(-c2ccc3c(c2)CCN(CCC2CCC(NC(=O)/C=C/c4cccc(Cl)c4)CC2)CC3)n1 (stereo not given) | 1.02% | 0% | 0.68%
34 | CCOc1ccc2[nH]c(C)cc(=NN=Cc3cccc(C)n3)c2c1 | 3.19% | 7.58% | 2.54%
35 | COc1ccc(Nc2nccc(N3CCC(NC(=O)c4cccc(NC(C)=O)c4)C3)n2)cc1 (stereo not given) | 0.39% | 0.61% | 1.86%
36 | Cc1ccc2c(c1)c(-c1ccccc1)c(-c1ccccc1)n2CC(O)CN1CCN(CC=Cc2ccccc2)CC1 (stereo not given) | 0.38% | 1.97% | 0.7%
37 | COc1ccc(N2CCN(CCCC/C=C/c3ccc(NC(=O)c4cc(Cl)cc(Cl)c4)cc3)CC2)c(OC)c1 | 2.58% | 1.17% | 0.93%
38 | COc1ccc(CCNC(=O)c2ccc(-n3cc(NC(=O)c4cccnc4)cn3)cc2)cc1OC | 3.78% | 3.85% | 3.79%
39 | COc1ccc(O)c(Cc2cnc3nc(N)[nH]c(=O)c3c2C)c1 | 1.02% | 0.5% | 4.01%
40 | COc1ccc2nccc([C@@H](O)CN3CCC(NCc4ccc5c(c4)nnn5C(C)C)CC3)c2c1 | 18.3% | 20.9% | 5%
